Laboratory results published in PubChem BioAssay AID602393 (Broad Institute, 2012).
In all, about 350,000 compounds went through this assay and about 7,000 (2%) were called active. Rule as the data show it: active = activation above about 40%; inconclusive = no clear call, values can overlap the other calls; inactive = below that. What follows is part of a selection rich in actives, with near analogues and random picks from the rest.

assay: raisers of Bmi1 knock-in reporter signal – mouse ES cells, Bmi1 luciferase knock-in, single point, esBAF inhibitor project, primary screen (AID 602393); details: 24 h, at 12.5 µM, stronger effect = higher value, 100% = twice the neutral-well signal;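 also: 0% = median of the plate's neutral control wells and 100% = double that signal; a rise in the Bmi1 reporter signal indicates esBAF inhibition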

Row | Structure (SMILES) | reporter increase
1 | C[C@H]1CN([C@@H](C)CO)C(=O)c2cc(C#CC(C)(C)O)cnc2O[C@H]1CN(C)C(=O)CC1CC1 | 2.32% (inactive)
2 | CC1(C(=O)Nc2cccc(Oc3ccccc3)c2)CCN1Cc1ccccc1Cl (stereo not given) | -0.493% (inactive)
3 | CCCN(C)C[C@H]1OCCCC[C@@H](C)Oc2ccc(NC(=O)CCC(F)(F)F)cc2C(=O)N([C@H](C)CO)C[C@H]1C | 3.13% (inactive)
4 | CS(=O)(=O)Nc1ccc2c(c1)[C@H]1C[C@H](CC(=O)NCc3ccc(Oc4ccccc4)cc3)O[C@H](CO)[C@H]1O2 | 7.43% (inactive)
5 | Cc1ccccc1-c1ccc([C@@H]2[C@H](CO)N3CCCCN(S(=O)(=O)c4ccc(F)cc4)C[C@@H]23)cc1 | -4.12% (inactive)
6 | Cc1ccc(/C=N/NC(=O)Cn2nc(C)c(Br)c2C)o1 | -0.989% (inactive)
7 | O=C(O)C1CCN(C(=O)OCc2ccccc2)CC1 | 59.3% (active)
8 | COc1ccc(S(=O)(=O)N(C)C[C@H]2Oc3c(NS(=O)(=O)c4ccc(F)cc4)cccc3C(=O)N([C@H](C)CO)C[C@H]2C)cc1 | 0.834% (inactive)
9 | CC(=O)Nc1cccc(NC(=O)c2ccc3c(c2)CCN3S(C)(=O)=O)c1 | 2.43% (inactive)
10 | COc1ccc(NC(=O)N(C)C[C@@H]2Oc3ccc(NC(=O)Cn4cnnn4)cc3C(=O)N([C@H](C)CO)C[C@@H]2C)cc1 | 1.18% (inactive)
11 | Cc1ccc(Nc2ncnc3c2cnn3C)c(C)c1 | -6% (inactive)
12 | C=CCNC(=O)c1cc(-c2ccccc2O)on1 | 35.4% (inactive)
13 | C[C@@H]1CN([C@@H](C)CO)S(=O)(=O)c2ccc(/C=C/c3ccccc3)cc2O[C@@H]1CN(C)C(=O)Nc1cc(F)ccc1F | 2% (inactive)
14 | Cc1ccccc1S(=O)(=O)NCC[C@@H]1CC[C@@H](NS(=O)(=O)c2ccccc2C)[C@@H](CO)O1 | 2.87% (inactive)
15 | COc1ccc(CNC(=O)C[C@H]2CC[C@@H]3[C@H](COc4ccc(NC(=O)C5CC5)cc4C(=O)N3C)O2)cc1 | -1.53% (inactive)
16 | C=CCc1c(C)nc2cc(-c3ccccc3)[nH]n2c1=O | 34.3% (inactive)
17 | CCC(=O)N1C[C@@H](C)[C@H](OC)CN(C)C(=O)c2ccc(NC(=O)Nc3ccccc3)cc2OC[C@@H]1C | -0.74% (inactive)
18 | COCC#Cc1cnc2c(c1)C(=O)N([C@H](C)CO)C[C@H](C)[C@@H](CN(C)C(=O)Nc1cc(F)ccc1F)O2 | 6.3% (inactive)
19 | Cc1ccc(-c2nc3ccc(Cl)cn3c2Cc2ccccc2)cc1 | 44.1% (active)
20 | COc1cccc(NC(=O)N(C)C[C@H]2Oc3ncc(C4=CCCCC4)cc3C(=O)N([C@H](C)CO)C[C@H]2C)c1 | 6.32% (inactive)
21 | CC(C)NC(=O)N[C@@H]1CC[C@H](CC(=O)NCCN2CCCC2)O[C@@H]1CO | -2.08% (inactive)
22 | O=C(C[C@H]1CC[C@@H](NC(=O)c2ccccc2)[C@@H](CO)O1)NCc1ccncn1 | -3.6% (inactive)
23 | CCN1[C@@H]2Cn3c(ccc(C4=CCCCC4)c3=O)[C@H]1[C@@H](C(=O)N1CCCCC1)[C@@H]2CO | -1.1% (inactive)
24 | O=C(N[C@H]1CC[C@@H](CCNC(=O)C2CCC2)O[C@@H]1CO)c1ccncc1 | -1.2% (inactive)
25 | CCS(=O)(=O)N1[C@H](C#N)[C@H](c2ccc(-c3cccc(F)c3)cc2)[C@@H]1CO | 2.95% (inactive)

Row | Structure (SMILES) | reporter increase
26 | COc1ccc(-c2ccc([C@@H]3[C@@H](C#N)N(C(=O)C4CCCCC4)[C@H]3CO)cc2)cc1 | 9.6% (inactive)
27 | CN1c2ccc(C#Cc3cccnc3)cc2[C@@H]2[C@@H](CCN2S(=O)(=O)c2ccccc2)[C@H]1CO | 11.3% (inactive)
28 | C[C@H](CO)N1C[C@H](C)[C@@H](CN(C)Cc2ccncc2)OCCCC[C@H](C)Oc2ccc(NS(=O)(=O)c3ccc(Cl)cc3)cc2C1=O | 0.433% (inactive)
29 | Cc1ccoc1C(=O)Nc1cccc(Oc2ccccc2)c1 | 69.9% (active)
30 | CCCNC(=O)C[C@H]1C[C@@H]2c3cc(NC(=O)C4CCOCC4)ccc3O[C@@H]2[C@H](CO)O1 | -3.13% (inactive)
31 | O=C(Nc1cccc([N+](=O)[O-])c1)N1CCc2ccccc2C1 | 45.9% (active)
32 | C[C@H](CO)N1C[C@H](C)[C@H](CN(C)Cc2ccccn2)Oc2ncc(C#CCc3ccccc3)cc2C1=O | -3.58% (inactive)
33 | CCCN(CC1CC1)C(=S)NC(=O)c1ccccc1Br | -4.35% (inactive)
34 | CC(C)NC(=O)N(C)C[C@H]1Oc2ccc(NC(=O)CCC(F)(F)F)cc2CC(=O)N([C@@H](C)CO)C[C@@H]1C | -3.69% (inactive)
35 | COc1ccc(S(=O)(=O)Nc2ccc3c(c2)CC(=O)N([C@H](C)CO)C[C@H](C)[C@@H](CN(C)C)O3)cc1 | -3.65% (inactive)
36 | COc1cccc(C(=O)Nc2nc3ccc(S(C)(=O)=O)cc3s2)c1 | 50.7% (active)
37 | C[C@H]1CN([C@@H](C)CO)S(=O)(=O)c2ccc(C3=CCCC3)cc2O[C@@H]1CN(C)Cc1ccccc1 | 1.2% (inactive)
38 | O=C(NCC[C@@H]1CC[C@H](NS(=O)(=O)c2cccc(F)c2)[C@H](CO)O1)c1cnccn1 | -3.13% (inactive)
39 | COc1cc(Cl)ccc1OCc1cc(C(=O)N2CC[C@@H]3CCCC[C@H]3C2)no1 | 52.6% (active)
40 | N#C/C=C1\Sc2ccccc2C(=O)N1CC(=O)N1CCN(S(=O)(=O)c2ccccc2)CC1 | 76.9% (active)
41 | Cc1noc(C)c1S(=O)(=O)Nc1ccc2c(c1)C(=O)N([C@H](C)CO)C[C@@H](C)[C@@H](CN(C)C(=O)C1CCCCC1)OCCCC[C@@H](C)O2 | 5.24% (inactive)
42 | C[C@H]1CN([C@@H](C)CO)C(=O)c2cccc(NC(=O)Nc3ccccc3)c2O[C@H]1CN(C)Cc1ccc(C(F)(F)F)cc1 | -0.852% (inactive)
43 | COc1ccc(S(=O)(=O)N(C)C[C@H]2OCCCC[C@@H](C)Oc3ccc(NS(=O)(=O)c4ccc(C)cc4)cc3C(=O)N([C@@H](C)CO)C[C@@H]2C)cc1 | 7.8% (inactive)
44 | CC(=O)N1[C@@H](CO)[C@@H]2c3ccccc3N(S(=O)(=O)c3ccccc3)C[C@@H]21 | 0.543% (inactive)
45 | COc1cc2ccccc2cc1C(=O)Nc1ccccc1C | 71.4% (active)
46 | COc1ccccc1-c1sc2ccccc2c1-c1ccc(C(C)=O)cc1 | 34.4% (inactive)
47 | O=C(Nc1ccccc1N1CCOCC1)c1csc2c1CCCC2 | 2.6% (inactive)
48 | O=C(C[C@@H]1CC[C@H]2[C@@H](COC[C@@H](O)CN2CC2CC2)O1)NCc1ccc(Cl)cc1 | -7.82% (inactive)
49 | O=C(NCCc1ccc2c(c1)OCCO2)c1cc2ccccc2o1 | 24.4% (inactive)
50 | O=C(c1cccs1)N1CCCC(c2nc(-c3ccc(F)cc3)no2)C1 (stereo not given) | 51.6% (active)
